# TLR9-MyD88 block = blocks human TLR9 binding to MyD88. inhibition, % at 4.98 µM. Q9NR96+Q99836. 340,000 compounds, 0.21% hits. CHO BLA complementation TLR9-MyD88, CCF4 FRET ratio;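 active = inhibition above the mean over all tested compounds plus 3 SD, cut at about 21% in these data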;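 note: 0% = DMSO only wells and 100% = clavulanate BLA inhibitor control wells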
# TMEM16A act = mouse TMEM16A channel activation, primary screen. B-score at 10 µM. 340,000 compounds, 0.3% hits. HEK293 TMEM16A/YFP-H148Q/I152L, iodide quench fluorescence; hits give low values. Q8BHY3;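 active = fluorescence-ratio B-score plate-corrected deviation score at least 3 library SD below zero, with starting fluorescence score within 5 deviations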;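 note: channel opened by trigger with iodide after compound preincubation; score built on the fluorescence ratio of max minus min over baseline; more negative score means more quench and so TMEM16A activation or potentiation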
# TLR4-MyD88 BLA = inhibitors of human TLR4-MyD88 binding. O00206+Q99836. HeLa CL3-4 TLR4/MyD88 BLA complementation, FRET ratio. inhibition, % at 8.4 µM. 200,000 compounds, 0.18% hits. AID 861; in the data active = inhibition above about 25%;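 note: 0% = vehicle and 100% = reference inhibitor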
# Target sequence (O00206 whole entry, looked up): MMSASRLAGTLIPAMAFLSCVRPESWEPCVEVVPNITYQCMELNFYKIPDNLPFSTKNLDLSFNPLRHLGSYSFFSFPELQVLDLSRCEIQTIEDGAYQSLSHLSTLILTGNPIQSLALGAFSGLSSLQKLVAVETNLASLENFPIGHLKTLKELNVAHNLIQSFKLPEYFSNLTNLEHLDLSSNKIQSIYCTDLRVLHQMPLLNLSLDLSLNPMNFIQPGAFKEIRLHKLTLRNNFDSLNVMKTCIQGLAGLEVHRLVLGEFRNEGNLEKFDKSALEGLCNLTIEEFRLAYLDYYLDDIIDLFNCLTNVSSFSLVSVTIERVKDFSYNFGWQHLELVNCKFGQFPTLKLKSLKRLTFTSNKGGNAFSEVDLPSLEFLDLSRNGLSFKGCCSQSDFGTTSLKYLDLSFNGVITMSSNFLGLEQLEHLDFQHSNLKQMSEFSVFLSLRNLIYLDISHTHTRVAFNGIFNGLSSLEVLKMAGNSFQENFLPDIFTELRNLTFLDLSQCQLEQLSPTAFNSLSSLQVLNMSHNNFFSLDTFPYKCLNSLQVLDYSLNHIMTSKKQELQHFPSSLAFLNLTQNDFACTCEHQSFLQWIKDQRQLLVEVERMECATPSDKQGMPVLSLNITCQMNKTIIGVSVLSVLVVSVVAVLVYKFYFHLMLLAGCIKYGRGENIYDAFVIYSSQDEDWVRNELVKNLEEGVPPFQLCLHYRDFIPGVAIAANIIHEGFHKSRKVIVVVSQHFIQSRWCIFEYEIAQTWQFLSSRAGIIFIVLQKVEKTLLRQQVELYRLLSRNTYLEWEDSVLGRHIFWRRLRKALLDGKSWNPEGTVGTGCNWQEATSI
# Target sequence (Q99836 whole entry, looked up): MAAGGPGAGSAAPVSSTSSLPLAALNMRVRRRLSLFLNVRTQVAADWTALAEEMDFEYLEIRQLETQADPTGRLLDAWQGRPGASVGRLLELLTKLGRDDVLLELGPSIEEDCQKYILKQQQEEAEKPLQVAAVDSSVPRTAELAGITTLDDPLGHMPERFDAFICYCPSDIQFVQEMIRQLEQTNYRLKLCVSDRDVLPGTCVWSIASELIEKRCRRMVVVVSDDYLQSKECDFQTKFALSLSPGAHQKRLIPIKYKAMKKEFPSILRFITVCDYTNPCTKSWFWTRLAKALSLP
# ANO1 block = mouse TMEM16A channel inhibition, primary screen | Q8BHY3 | HEK293 TMEM16A/YFP iodide influx fluorescence, ionomycin | normalized B-score (activity score, 25-100; higher = stronger inhibition) at 10 µM | 310,000 compounds, 1.2% hits;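 active = ratio plate-corrected score three or more library SD toward inhibition, starting fluorescence score within five deviations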;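 note: score derived from kinetic fluorescence span divided by baseline fluorescence per well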
# HTR2A ag = mouse HTR2A agonism via beta-arrestin recruitment; P35363; CHO-K1 mHTR2A beta-arrestin complementation, luminescence; percent of 30 µM serotonin response; activation, % at 7.6 µM; 360,000 compounds, 0.66% hits; AID 624169;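 active = activation above a run cutoff, the mean activation of all tested compounds plus 3 SD, cut at about 14% in these data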;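 note: 0% = plate median of compound wells and 100% = 30 µM serotonin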
# NOD2-RIPK2 inh = blocks binding of human NOD2 to RIPK2. inhibition, % at 4.98 µM. 360,000 compounds, 0.38% hits. AID 624267. CHO BLA complementation NOD2-RIPK2, CCF4 ratio; in the data active = inhibition above about 21%;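 note: 0% = vehicle only and 100% = reference blocker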
# * marks the source's active call; other numbers are inactive results; i = inactive; nt = no result shown. In the library only some 2.4% were active in any assay of this set; here they are far more common.
SMILES,TLR9-MyD88 block,TMEM16A act,TLR4-MyD88 BLA,ANO1 block,HTR2A ag,NOD2-RIPK2 inh
Cc1cc(SCC(=O)Nc2cccc(S(=O)(=O)NC3=NCCCCC3)c2)nc2ccccc12,8,-5.4*,nt,i,-6,4
Cc1ccc(S(=O)(=O)N2CCC(=O)N(C(COCc3cccc(Cl)c3)Cc3ccccc3)CC2)cc1 (configuration not stated),-6,-11*,-5,i,-7,-12
CCS(=O)(=O)n1nc(-c2ccc(Cl)cc2)nc1SCc1ccccc1,nt,nt,9,25*,nt,nt
COc1cc2oc(=O)c(Br)c(C)c2c(OC)c1OC,5,i,-1,i,-5,-4
Cc1nn(C)c(C)c1Sc1ccc(Br)cc1,-12,i,3,25*,-5,-6
O=C(c1cc(COc2ccc3ncccc3c2)on1)N1CCC(O)CC1,17,i,-1,i,8,-3
Cc1ccccc1C(=O)N=c1ccn(-c2nc3ccccc3nc2NS(=O)(=O)c2ccc(F)cc2)cc1,13,i,nt,i,4,-3
COc1cc([N+](=O)[O-])ccc1-c1ccc(/C=C2\C(=O)ON=C2c2ccccc2)o1,-1,-5.7*,nt,nt,1,6
COc1ccc(C(=O)NNC(=S)NC(=O)C(C)(C)C)cc1,-3,i,-3,25*,-4,-7
COc1ccc(OC)c(CCNC(=O)Cn2sc3nc(C)cc(C)c3c2=O)c1,nt,nt,3,25*,nt,nt
O=C(C1CCN(S(=O)(=O)c2cccc3nsnc23)CC1)N1CC=C(c2ccccc2)CC1,6,i,2,25*,6,-2
COc1cccc(C2=NOC(C(=O)NC(C)C)C2)c1 (configuration not stated),-6,i,7,25*,2,-10
OC1(c2cccc(C(F)(F)F)c2)CCN(c2ncnc3c2[nH]c2ccccc23)CC1,-10,i,19,100*,-1,7
COc1ccc(C(=O)NCCCNC(=O)c2ccc(C)nc2)cc1,-3,i,nt,i,10,-12
COC(=O)c1ccc2c(=O)n(CCCCCC(=O)NCc3ccc4c(c3)OCO4)c(=O)[nH]c2c1,-2,i,-7,i,-1,6
COc1cc(C2CC(=O)C3=C(C2)Nc2ncnn2C3c2cccs2)cc(OC)c1OC (configuration not stated),nt,i,nt,i,6,-12
CN(C(=O)c1ccc(F)cc1)c1ccccc1C(=O)NCc1ccccc1,-3,i,nt,i,2,-10
ON1C(c2ccc(Cl)cc2Cl)N(O)[C@H]2CCCC[C@H]21 (some centres not stated),-5,i,6,100*,1,-5
O=C(Nc1ccccc1)c1ccccc1OCC(O)CN1C(=O)c2ccccc2S1(=O)=O (configuration not stated),-1,i,-4,100*,1,1
Cc1ccc2nc(C)c(Cl)c(=O)n2c1,9,i,3,i,2,-2
COc1ccc(CCNC(=O)c2ccc(CN3CCC(Cc4ccccc4)CC3)cc2)cc1OC,-11,-6.9*,-6,i,1,3
O=c1cc(N2CCCCC2)c(-c2ccccc2)nn1Cc1c(Cl)cccc1Cl,8,-26*,3,25*,5,0
CCC(C)(C)c1ccc(OCCCC[n+]2ccccc2)c(C(C)(C)CC)c1,-6,i,0,i,-3,-3
O=c1cnn([C@@H]2O[C@H](CO)[C@@H](O)[C@H]2O)c(=O)[nH]1,-15,i,10,i,22*,0
CCCOc1ccc(NC(=O)C2CC(=O)N/C(=N/N=C(\C)CCc3ccc4c(c3)OCO4)S2)cc1 (configuration not stated),9,i,-8,i,1,-5
SMILES,TLR9-MyD88 block,TMEM16A act,TLR4-MyD88 BLA,ANO1 block,HTR2A ag,NOD2-RIPK2 inh
Cc1cc(=O)oc2c1c(C)nn2-c1ccc(Br)cc1,3,i,-8,i,7,-9
COc1ccc2c(c1)[nH]c1c(N3CCN(Cc4ccc5c(c4)OCO5)CC3)ncnc12,-5,i,-1,100*,1,5
CCC(C)n1c(=S)[nH]c2c(sc3ccc([N+](=O)[O-])cc32)c1=O (configuration not stated),-15,i,2,25*,1,-17
NS(=O)(=O)c1ccc(N2CCCC2=O)c([N+](=O)[O-])c1,-1,-4.9*,5,i,0,-1
O=C(c1ccccc1Cc1ccccc1)N1CCN(S(=O)(=O)c2ccc(F)cc2)CC1,1,i,nt,i,-2,-7
O=C(Nc1ccc2oc(-c3ccccc3)nc2c1)c1ccc2c(c1)OCCO2,2,i,5,25*,0,1
COc1cc(/C=N/N=C(N)N)ccc1OCc1ccccc1Cl,3,i,-10,100*,-1,-1
Cc1cc(Nc2ccccc2)nn1C(=O)c1ccccc1,2,i,3,25*,-7,-4
Cc1cc(-c2ccccc2)nc(N(C)NC(=O)C2CC2)c1S(C)(=O)=O,-5,i,-5,i,-2,-1
Cc1ccsc1C=Nc1c(C)n(C)n(-c2ccccc2)c1=O,3,i,9,i,3,-13
O=C(COc1ccccc1-c1ccccc1)c1ccccc1,-3,i,4,i,-4,2
CCCCCc1ccc(OCCCC[n+]2ccc(C)cc2)c(CCCCC)c1,-11,i,7,100*,-1,-4
O=C(O)c1cccc(Cn2c(Cl)c(/C=N/Nc3ccccc3)sc2=O)c1,-7,-35*,-12,i,-3,0
CCCN1C2CCCC1CC(NC(=O)c1ccccc1OC)C2 (configuration not stated),-12,i,nt,100*,-6,-1
Cc1c(N=Cc2cccs2)c(=O)n(-c2ccccc2)n1C,3,i,-11,100*,0,-3
COc1ccccc1NS(=O)(=O)c1ccc2ccccc2c1,-1,i,nt,i,2,-7
Cc1ccc(S(=O)(=O)N2CCC[C@H]2C(=O)OCC(=O)c2ccc3c(c2)NC(=O)CO3)cc1,-4,i,nt,25*,-3,-3

# Compound activity as filed in PubChem BioAssay.
